We go through 36 molecules from ChEMBL document CHEMBL3433997, “St. Jude Leishmania screening dataset” (2016).

Format in all cases: functional
In experiment [1] the target is Solute carrier family 2, facilitated glucose transporter member 1 (Homo sapiens) (UniProt P11166). Kind of experiment: ST_JUDE_LEISH: Cytotoxicity at 2uM final concentration against transgenic Leishmania Mexicana promastigotes LmGLUT1 that are glucose transport deficient and complemented with the human glucose transporter GLUT1. Activity is measured by DNA content using SYBR green in vitro.

The target in experiment [2] is Hexose transporter 1 (Plasmodium falciparum) (UniProt O97467). Kind of experiment: ST_JUDE_LEISH: Cytotoxicity at 2uM final concentration against transgenic Leishmania Mexicana promastigotes LmPfHT that are glucose transport deficient and complemented with the Plasmodium falciparum hexose transporter. Activity is measured by DNA content using SYBR green in vitro.
Experiment [3] addresses Glucose transporter (Leishmania mexicana) (UniProt O61059). In words: ST_JUDE_LEISH: Cytotoxicity at 2uM final concentration against transgenic Leishmania Mexicana promastigotes LmGT2 that are glucose transport deficient and complemented with the L. Mexicana glucose transporter 2. Activity is measured by DNA content using SYBR green in vitro.

Solute carrier family 2, facilitated glucose transporter member 1 (Homo sapiens), sequence (P11166 whole entry): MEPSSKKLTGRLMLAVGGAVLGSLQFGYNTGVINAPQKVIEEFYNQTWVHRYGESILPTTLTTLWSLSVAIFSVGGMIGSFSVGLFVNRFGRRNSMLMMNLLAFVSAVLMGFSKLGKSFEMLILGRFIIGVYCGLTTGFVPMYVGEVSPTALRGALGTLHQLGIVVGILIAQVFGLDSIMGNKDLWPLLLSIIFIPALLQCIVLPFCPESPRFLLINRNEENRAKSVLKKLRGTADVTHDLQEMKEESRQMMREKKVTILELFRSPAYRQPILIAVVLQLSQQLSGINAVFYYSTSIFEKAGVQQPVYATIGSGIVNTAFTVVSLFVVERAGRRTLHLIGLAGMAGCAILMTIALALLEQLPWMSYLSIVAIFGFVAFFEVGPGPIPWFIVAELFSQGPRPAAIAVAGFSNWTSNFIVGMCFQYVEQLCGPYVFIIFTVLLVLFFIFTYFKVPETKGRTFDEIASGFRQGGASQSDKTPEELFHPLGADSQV

Turning to `COc1ccc(Cc2nc(/N=C(\N)Nc3ccccc3)ccc2OC)cc1`, the figures for the inhibition in experiment [1], in experiment [2] and in experiment [3] were 0.38%, 1.68% and -0.02%, respectively.

Regarding `CC(=O)Nc1ccc(C(=O)Nc2cccc(-c3ccc(-c4nc5cc(C(F)(F)F)ccc5[nH]4)cc3)c2)cn1`, the inhibition in experiment [1] was 2.59%; in experiment [2], -0.8%; in experiment [3], 3.05%.

For the molecule `CC(C)(CN1CCCC1)CN(Cc1ccc(-c2ccc(C(F)(F)F)cc2)cc1)C(=O)Cn1c(CCc2cccc(F)c2F)nc(=O)c2ccccc21`, the inhibition in experiment [1] worked out at 10.3%; in experiment [2], 8.05%; in experiment [3] it was 8.96%.

Consider `CC(=O)Nc1ccc(CN2CCC(CNC(=O)c3cc(-c4cccc(Cl)c4)cs3)C2)cc1` (stereo not drawn), for which the inhibition is -1.53% in experiment [1], 0.33% in experiment [2] and 3.3% in experiment [3].

As to `N#Cc1cccc(C(=O)Nc2ccc(-c3nc4ccccc4[nH]3)cc2)c1`, the inhibition in experiment [1] was 0.28%; in experiment [2], -0.34%; in experiment [3], -0.95%.

Take `Cc1cc(N[C@@H](CC(C)C)C(=O)NCCc2ccccc2)nc(Nc2ccccc2)n1`: the inhibition is 4.26% in experiment [1], 5.37% in experiment [2] and 2.63% in experiment [3].

`O=C(/C=C/c1ccc(Cl)c(Cl)c1)NCCCCCCN1CCCN(C(=O)Nc2ccc(F)c(Cl)c2)CC1`: the figures for the inhibition in experiment [1], in experiment [2] and in experiment [3] were 3.61%, 2.44% and 2.6%, respectively.

With `CC(=O)Nc1ccc(CN(Cc2ccc(C)cc2)Cc2cccc(Oc3ccccc3)c2)cc1`, the inhibition in experiment [1] is 2.75%; in experiment [2], 3.12%; in experiment [3], 2.62%.

With `C=CCn1c(SCc2c(C)noc2C)nc2scc(-c3cccs3)c2c1=O`, the inhibition in experiment [1] is 0.98%; in experiment [2], 0.21%; in experiment [3], -5.13%.

On to `Cc1cc(O)nc(NC(=N)NOCc2ccccc2)n1`, for which the inhibition in experiment [1] is -1.66%; in experiment [2], 1.03%; in experiment [3] it was 1.07%.

Consider `CCC(CCON1C(N)=NC(N)=NC1(C)C)c1ccc(Cl)c(Cl)c1` (stereo not drawn), for which the inhibition was 3.2% in experiment [1], 3.06% in experiment [2] and 3.3% in experiment [3].

Take `CCc1nc(N)nc(N)c1-c1ccc(F)c(F)c1`: the inhibition turned out to be 3% in experiment [1], 5.22% in experiment [2] and 3.74% in experiment [3].

`Cc1cccc(-c2cccc(CNc3nc(NCCc4ccc(O)cc4)nc(N4CCNCC4)n3)c2)c1`: the inhibition in experiment [1] was 2.88%; in experiment [2], 3.88%; in experiment [3], 2.83%.

Consider `COCCNCC(O)Cn1c2ccc(Cl)cc2c2cc(Cl)ccc21` (stereo not drawn), for which the inhibition was -1.12% in experiment [1], -1.7% in experiment [2] and -0.53% in experiment [3].

As for `COc1cccc(C=CC(=O)N(CCN)Cc2ccccc2)c1`, the values for the inhibition in experiment [1], in experiment [2] and in experiment [3] were 6.9%, 8.75% and 7.33%, respectively.

Take `O=C(NCCN1CCC(NC(=O)c2ccc(-c3ccccn3)s2)CC1)c1ccc(Cl)c(Cl)c1`: the inhibition in experiment [1] was 3.53%; in experiment [2], 4.02%; in experiment [3], 4.43%.

`CN(CCCCCN1CCC(NC(=O)Nc2ccc(C(F)(F)F)cc2)C1)C(=O)/C=C/c1ccc(Cl)c(Cl)c1` (stereo not drawn): the inhibition in experiment [1] was found to be 3.11%; in experiment [2], 2.11%; in experiment [3], 2.97%.

Turning to `CNC(=O)/C=C/c1cc(NC(=O)Nc2cc(C)nc3c(F)cccc23)ccc1OC`, the inhibition stood at 3.93% in experiment [1], 2.38% in experiment [2] and 3.44% in experiment [3].

Regarding `CCC(CO)NCC(O)Cn1c2ccc(Br)cc2c2cc(Br)ccc21` (stereo not drawn), the inhibition is 1.9% in experiment [1], -0.92% in experiment [2] and -1.57% in experiment [3].

Turning to `CCNC(=O)Nc1ccc(-c2ccc(-c3nc4cccc(C)c4[nH]3)s2)cc1`, the inhibition in experiment [1] is 11.7%; in experiment [2] it was 8.87%; in experiment [3], 7.95%.

For the molecule `O=C(Nc1cccc(CN2CCCN(Cc3ccc(O)cc3)CC2)c1)c1ccc2ccccc2c1`, the values for the inhibition in experiment [1], in experiment [2] and in experiment [3] were 4.27%, 4.08% and 3.93%, respectively.

Regarding `CN(C1CCC(NC(=O)/C=C/c2ccccc2)CC1)C1CC2(CCN(C(=O)OC(C)(C)C)CC2)c2ccccc21` (stereo not drawn), the inhibition came to 9.97% in experiment [1], 5.58% in experiment [2] and 6.01% in experiment [3].

Turning to `CCN1CCC(N(Cc2ccc(-c3ccc(C(F)(F)F)cc3)cc2)C(=O)CCCCn2c(CCc3cccc(F)c3F)nc(=O)c3ccccc32)CC1`, the figures for the inhibition in experiment [1], in experiment [2] and in experiment [3] were 1.08%, -1.15% and -0.6%, respectively.

Regarding `C#Cc1cccc(NC(=O)[C@H](CC2CCCCC2)Nc2ccc(C#N)c3ccccc23)c1`, the inhibition in experiment [1] stood at 2.22%; in experiment [2] it was 2.53%; in experiment [3], 1.87%.

For `Cc1cc(C(=O)OCC(=O)Nc2c(C)n(C)n(-c3ccccc3)c2=O)c(C)n1-c1ccc(F)cc1`, the inhibition was -2.25% in experiment [1], -1.81% in experiment [2] and -0.97% in experiment [3].

Consider `O=C(c1cc(-c2ccccc2O)on1)N1CCN(C(c2ccccc2)c2ccccc2)CC1`, for which the inhibition is -0.36% in experiment [1], -0.36% in experiment [2] and 0.34% in experiment [3].

Regarding `CN(c1ncc(-c2cccc(CNCc3ccccc3O)c2)cn1)C1CCCCC1`, the inhibition in experiment [1] was -1.25%; in experiment [2] it was -0.2%; in experiment [3], 0.12%.

Take `Cc1cc(=NN=CC=Cc2ccccc2)c2cc(F)ccc2[nH]1`: the inhibition in experiment [1] is 0.37%; in experiment [2] it was 0.85%; in experiment [3] it was 0.04%.

With `CCOC(=O)c1c(CN(CC)CC)n(-c2ccccc2)c2cc(Br)c(O)cc12`, the inhibition was found to be 2.14% in experiment [1], 3.81% in experiment [2] and 1.76% in experiment [3].

As to `Cc1c(C)c2c(c(C)c1O)CCC(C)(CCC(=O)O)O2` (stereo not drawn), the inhibition was found to be 0.86% in experiment [1], 2.15% in experiment [2] and 1.82% in experiment [3].

In the case of `O=C(NCc1ccccc1F)c1ccc(N2CCC(NCc3cccc(-n4cccn4)c3)CC2)cc1`, the inhibition in experiment [1] was -0.13%; in experiment [2], 3.43%; in experiment [3] it was -1.93%.

Turning to `N#Cc1cncc(-c2nc3c(N4CCCC(N)C4)cccc3n2CCNCc2ccccc2)c1` (stereo not drawn), the inhibition was 6.64% in experiment [1], 5.11% in experiment [2] and 8.87% in experiment [3].

For the molecule `CCCc1ccc(-c2csc(NC(=O)c3ccc([N+](=O)[O-])o3)n2)cc1`, the inhibition in experiment [1] worked out at 78.4%; in experiment [2], 77.8%; in experiment [3], 37.8%.

On to `O=C(Nc1cccc(-c2ccc(CN3CCCC3)cc2)c1)c1ccc(F)cc1`, for which the inhibition is -0.73% in experiment [1], 0.3% in experiment [2] and 0.64% in experiment [3].

Regarding `CCOc1cc(C)ccc1N1CCN(CCCCNC(=O)c2ccc(NC(=O)c3ccc(Cl)cc3)cc2)CC1`, the inhibition in experiment [1] is 0.02%; in experiment [2] it was -2.19%; in experiment [3], -0.2%.

Turning to `COc1cc2nc(N3CCC(CCCC4CCNCC4)CC3)nc(NCc3ccccn3)c2cc1OC`, the inhibition came out at 73.5% in experiment [1], 68.6% in experiment [2] and 57.1% in experiment [3].

In general, inhibition refers to the relative decrease from the control value, in per cent.
